The values below come from PubChem BioAssay (NCATS).

Structures are written as SMILES. Inconclusive results are not listed. Activity calls are given as the source filed them. Unless noted, calls follow the shape of the dose curve; as a rule, active = well fitted curve in the direction sought with a large enough effect; inconclusive = small, poorly fitted or top-dose-only effect, or another doubt; inactive = no such curve, though single readings can be large; an effect the other way counts as inactive or inconclusive.

Experiment [1] deals with Transient receptor potential cation channel subfamily V member 1 (Homo sapiens) (UniProt Q8NER1). The experiment in a line: HTS Assay for Compounds that Act as Enhancers of the Vanilloid Receptor 1 (AID 488979). Also: 0% is about no effect. The gist of the method: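 TRPV1-expressing cells loaded with Fluo-8 calcium dye; compounds added and calcium influx read kinetically for 3 min (agonist phase), then capsaicin at EC20 added and read 2 min more for enhancement. Fluorescence ex 480/em 520 nm.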

Experiment [2] deals with Thyrotropin receptor (Homo sapiens) (UniProt P16473). The experiment in a line: qHTS Assay for Antagonists of the Thyroid Stimulating Hormone Receptor (AID 488980). Also: series mostly up to about 58 µM; 0% is about no effect. The essentials:
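Readout is cAMP by HTRF competition between cellular cAMP and cAMP-d2 for a cryptate-labelled antibody. Antagonism was assessed in TSHR-transfected HEK293 cells stimulated with 4 nM TSH (EC80, final) in the presence of RO 20-1724.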
On the technique in general: Quantitative high-throughput screening tests each substance at several concentrations.

The target in experiment [3] is D(1A) dopamine receptor (Homo sapiens) (UniProt P21728). The experiment in a line: HTS Assay for Allosteric Agonists of the Human D1 Dopamine Receptor: Primary Screen for Potentiators (AID 488982). Also: 0% is about no effect. The gist of the method:
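Tetracycline-induced HEK293 T-REx cells force-coupled to calcium signalling were incubated overnight at 30 C and dye-loaded at room temperature. Calcium flux over 180 s after compound addition flagged agonists; a further 180 s read after EC20 dopamine flagged potentiators.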

The nature of experiment [4]: Validation screen for small molecules that induce genotoxicity in human embryonic kidney (HEK293T) cells expressing luciferase-tagged ELG1 (AID 493106). Also: potency is read from the fitted curve at half-maximal effect. The essentials: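 Reporter-gene quantitative HTS in HEK293T cells carrying luciferase-tagged ELG1, whose level climbs under genotoxic stress. Compound exposure lasts 16 hr at 37 °C before luciferase detection.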
Experiment [5] has as its target Thyrotropin-releasing hormone receptor (Homo sapiens) (UniProt P34981). As to the kind of experiment: qHTS for Small Molecule Agonists and Allosteric Enhancers of Human TRH Receptor: Validation Screen for Agonists (AID 493127;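 active = calcium activation more than 3 SD above the typical response in the agonist read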;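 also: intracellular calcium rise by fluo-8 fluorescence before TRH EC20 addition; 0% is about no effect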). As to conditions: TRH receptor agonist cell assay; at 2 µM; stronger effect = higher value. The essentials:
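Gq-coupled calcium mobilization in TRHR cells after compound addition, monitored kinetically with fluo-8 dye on an FDSS reader.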

Experiment [6] in a line: qHTS for Inhibitors of Cell Surface uPA Generation: Validation Assay (AID 493164).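 Also: RAW 264.7 macrophage cells exposed to compound for 18 h; 0% is about no effect.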 The essentials: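 RAW 264.7, 4000 cells/well, o/n plating; cpd 7-pt 1:5 dilution 2.45 nM–38.3 uM final; 18 h, 37 C/5% CO2; ATP-Lite, 5 s luminescence exposure.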
Experiment [7] has as its target Galactokinase (Homo sapiens) (UniProt P51570). The experiment in a line: qHTS Validation Assay for Inhibitors of Human Galactokinase (GALK) (AID 493189). Also: 0% is about no effect. The gist of the method:
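5 nM GALK / 100 uM galactose / 35 uM ATP, 20 mM HEPES pH8.0, 5 mM MgCl2, 60 mM NaCl, 1 mM DTT, 0.01% BSA (final). RT 1 h; Kinase-Glo Plus luminescence.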

The nature of experiment [8]: Validation screen for small molecules that induce DNA re-replication in SW480 colon adenocarcinoma cells (AID 504364). Also: 0% is about no effect. The essentials: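 Cells are treated 48 hr with test compound, stained 40 min with Hoechst at 37 C, and scanned for nuclear fluorescence; compounds inducing re-replication increase nuclei with elevated intensity.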
Experiment [9] has as its target Peptidyl-prolyl cis-trans isomerase NIMA-interacting 1 (Homo sapiens) (UniProt Q13526). The experiment in a line: qHTS Validation Assay to Find Inhibitors of Pin1 (AID 504536; active = well fitted inhibition curve with a large enough effect in the polarisation, with a control signal flat, not every such curve was filed as active; the % refers to the polarisation;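 also: 0% = full Pin1 enzyme wells and -100% = no-enzyme wells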). The gist of the method: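 Fluorescence polarization competition: compounds (titration) displace HiFluor-488-labeled Pin1-1b peptide from Pin1 (0.3 uM final) in pH 7.5 HEPES buffer with DTT, 10 min at room temperature; %Activity normalized to no-enzyme wells, curves fitted.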

The target of experiment [10] is phosphoglycerate mutase (Leishmania major) (UniProt Q4Q090). As to the kind of experiment: qHTS Validation Assay to Find Inhibitors of Phosphoglycerate Mutase (AID 504548). Also: potency is read from the fitted curve at half-maximal effect. As to conditions: Potency: inhibition qHTS. The essentials:
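L. major PGAM (1.25nM final) was added to substrate buffer and pinned compound, incubated 45 minutes at room temperature, then Kinase-GloPlus added; luminescence read after 10 minutes. Buffer: 100 mM TEA pH 7.6, 5 mM MgCl2, 0.01% Tween-20.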

Experiment [11] deals with Ubiquitin carboxyl-terminal hydrolase 1 (Homo sapiens) (UniProt O94782). As to the kind of experiment: Inhibitors of USP1/UAF1: Pilot qHTS (AID 504865).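 Also: rhodamine fluorescence freed from ubiquitin-rhodamine substrate followed over time; top concentration of the series differs between compounds; % is scaled to controls: 0 for no effect and ±100 for the full control effect; nearly all actives have a fitted effect of over 35% in size.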 The essentials: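 In 50mM HEPES pH 7.8 containing 0.5mM EDTA, 1mM TCEP, 0.1 mg/ml BSA and 0.01% Tween-20, 1nM USP1/UAF1 is exposed to compound for 15 min, then Ub-Rho (150nM final) is added and fluorescence is read over time.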

Experiment [12] in a line: qHTS for Inhibitors of ATXN expression: Validation (AID 588378). Also: nearly all actives have a fitted effect of over 75% in size. Also: potency is read from the fitted curve at half-maximal effect. The essentials:
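Compounds were pinned onto attached HEK293 cells carrying an ATXN2-firefly luciferase construct and incubated 24 hrs at 37 degrees C. Each well then received a fluorescent viability reagent followed by luciferase substrate for end-point luminescence.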

Experiment [13] addresses D(1A) dopamine receptor (Homo sapiens) (UniProt P21728). The experiment in a line: HTS Assay for Allosteric Agonists of the Human D1 Dopamine Receptor: Primary Screen for Antagonists (AID 488983).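 Also: calcium flux response to an EC80 dopamine challenge measured with no-wash dye; nearly all actives have a fitted effect of over 65% in size.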 Also: potency is read from the fitted curve at half-maximal effect. The gist of the method: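 Screening of inducible HEK293 T-REx D1 cells: compound first, EC80 dopamine 180 s later, each phase read kinetically for calcium over 180 s.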
Experiment [14] has as its target ATPase family AAA domain-containing protein 5 (Homo sapiens) (UniProt Q96QE3). As to the kind of experiment: Validation screen for small molecules that inhibit ELG1-dependent DNA repair in human embryonic kidney (HEK293T) cells expressing luciferase-tagged ELG1 (AID 493107).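 Also: cells co-treated with the DNA-damaging agent 5-fluorouridine alongside compound; series mostly up to about 46 µM; % is scaled to controls: 0 for no effect and ±100 for the full control effect; inhibitors lower the ELG1-luciferase luminescence signal; nearly all actives have a fitted effect of over 70% in size.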 The gist of the method:
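Quantitative HTS in HEK293T cells carrying luciferase-tagged ELG1, stimulated with 5-fluorouridine alongside compound for 16 hr. Loss of luciferase signal marks inhibition of ELG1 response.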

Experiment [15] in a line: Nrf2 qHTS screen for inhibitors: Validation (AID 493153; active = well fitted inhibition curve with a large enough effect in the main read-out, with a control signal flat, not every such curve was filed as active). Particulars: Potency: luciferase luminescence; viability change: measured here: cytotoxicity max response. The gist of the method:
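Dose-response validation uses reporter A549 cells with firefly luciferase under an antioxidant response element. Compounds stay on cells 18-24 h at 37°C, and luminescence indicates Nrf2-driven transcription.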

The target in experiment [16] is Phosphoglycerate kinase, glycosomal (Trypanosoma brucei brucei) (UniProt P07378). As to the kind of experiment: qHTS Validation Assay to Find Inhibitors of Phosphoglycerate Kinase (AID 504547).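 Also: control wells lack PGK and mark full inhibition.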 The essentials: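 Substrate/PGK mix plus compound; reaction started with GAPDH (100nM final) to form 1,3-BPG; 60 min RT; Kinase-Glo Plus 10 min; luminescence. TEA 100mM pH 7.6, MgCl2 5mM, Tween-20 0.01%.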

Experiment [17] is described as follows: qHTS for Inhibitors of ATXN expression: Validation of Cytotoxic Assay (AID 588349).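 Also: cells exposed to compound for 72 hr; % is scaled to controls: 0 for no effect and ±100 for the full control effect.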 The gist of the method:
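HEK293, compound dose series, 72 hr / 37 degrees C; viability via CellTiter Glo (intracellular ATP).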

In experiment [18] the target is ATP-dependent 6-phosphofructokinase (Trypanosoma brucei brucei) (UniProt O15648). The experiment in a line: qHTS Assay to Find Inhibitors of T. brucei phosphofructokinase: hit validation (AID 492961).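 Also: luminescence reports ADP formed as PFK phosphorylates fructose-6-phosphate with ATP; series mostly up to about 51 µM; % is scaled to controls: 0 for no effect and ±100 for the full control effect.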 The essentials:
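Reaction: 0.1 M triethanolamine pH 8.0, 5 mM MgCl2, F6P 0.5 mM, ATP 0.1 mM, PFK 1.25 nM, 45 min RT. Read-out: ADP-Glo luminescence. Analysis: concentration-response fits, classed by r2 and efficacy.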

Experiment [19] concerns the target DNA dC->dU-editing enzyme APOBEC-3G (Homo sapiens) (UniProt Q9HC16). As to the kind of experiment: qHTS for inhibitors of Vif-A3G interactions: Validation (AID 588379). Also: 0% is about no effect. The essentials: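 HeLa cells stably expressing Vif and A3G-eYFP, 700 cells/well, incubated overnight at 37 deg C, then exposed to compound overnight at 37 deg C. Inhibition of Vif-mediated degradation read as increased yellow fluorescence (Ex 488/Em 500-530) by laser-scanning cytometry.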

Thyrotropin-releasing hormone receptor (Homo sapiens), sequence (P34981 whole entry, looked up): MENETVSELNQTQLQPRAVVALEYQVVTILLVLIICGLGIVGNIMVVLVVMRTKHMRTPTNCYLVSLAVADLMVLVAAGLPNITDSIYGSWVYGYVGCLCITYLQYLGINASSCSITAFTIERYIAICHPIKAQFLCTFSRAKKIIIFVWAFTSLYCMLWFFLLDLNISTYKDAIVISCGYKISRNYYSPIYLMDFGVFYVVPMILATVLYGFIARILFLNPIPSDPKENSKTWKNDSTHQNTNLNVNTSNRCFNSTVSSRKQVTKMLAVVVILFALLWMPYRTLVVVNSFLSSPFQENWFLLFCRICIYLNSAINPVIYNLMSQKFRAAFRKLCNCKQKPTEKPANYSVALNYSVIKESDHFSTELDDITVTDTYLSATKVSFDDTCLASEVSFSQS
Phosphoglycerate kinase, glycosomal (Trypanosoma brucei brucei), sequence (P07378 whole entry, looked up): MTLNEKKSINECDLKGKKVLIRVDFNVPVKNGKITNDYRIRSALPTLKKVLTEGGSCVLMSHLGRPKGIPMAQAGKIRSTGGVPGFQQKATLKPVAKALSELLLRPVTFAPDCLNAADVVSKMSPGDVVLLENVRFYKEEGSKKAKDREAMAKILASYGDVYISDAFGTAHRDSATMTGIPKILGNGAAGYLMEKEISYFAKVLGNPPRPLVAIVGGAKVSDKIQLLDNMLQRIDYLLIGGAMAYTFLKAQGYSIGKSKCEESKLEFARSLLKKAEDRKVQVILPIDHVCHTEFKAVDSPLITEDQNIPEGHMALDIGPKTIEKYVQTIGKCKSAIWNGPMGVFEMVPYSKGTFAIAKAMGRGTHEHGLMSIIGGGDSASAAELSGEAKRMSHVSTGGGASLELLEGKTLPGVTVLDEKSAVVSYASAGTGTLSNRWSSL
Transient receptor potential cation channel subfamily V member 1 (Homo sapiens), sequence (Q8NER1 whole entry, looked up): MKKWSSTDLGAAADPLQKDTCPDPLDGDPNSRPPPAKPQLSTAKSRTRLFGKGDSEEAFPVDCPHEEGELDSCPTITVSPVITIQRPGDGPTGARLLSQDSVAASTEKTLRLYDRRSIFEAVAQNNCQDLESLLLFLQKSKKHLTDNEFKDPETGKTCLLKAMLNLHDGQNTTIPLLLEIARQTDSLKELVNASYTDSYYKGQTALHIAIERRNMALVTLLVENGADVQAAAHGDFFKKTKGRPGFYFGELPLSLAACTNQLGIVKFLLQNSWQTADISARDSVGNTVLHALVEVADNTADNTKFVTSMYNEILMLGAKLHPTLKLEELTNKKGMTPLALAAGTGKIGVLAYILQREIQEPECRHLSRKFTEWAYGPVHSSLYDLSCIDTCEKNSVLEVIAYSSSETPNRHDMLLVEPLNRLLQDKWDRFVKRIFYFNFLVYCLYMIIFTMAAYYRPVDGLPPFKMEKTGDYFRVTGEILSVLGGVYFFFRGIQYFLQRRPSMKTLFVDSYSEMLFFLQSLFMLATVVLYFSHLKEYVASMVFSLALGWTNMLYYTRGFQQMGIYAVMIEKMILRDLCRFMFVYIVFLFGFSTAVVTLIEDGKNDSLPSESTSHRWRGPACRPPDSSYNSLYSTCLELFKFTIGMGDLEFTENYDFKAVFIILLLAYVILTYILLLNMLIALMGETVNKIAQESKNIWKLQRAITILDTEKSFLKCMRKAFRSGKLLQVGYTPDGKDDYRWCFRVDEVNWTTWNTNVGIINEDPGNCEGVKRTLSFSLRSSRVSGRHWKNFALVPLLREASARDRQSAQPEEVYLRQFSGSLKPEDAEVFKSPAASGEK
Peptidyl-prolyl cis-trans isomerase NIMA-interacting 1 (Homo sapiens), sequence (Q13526 whole entry, looked up): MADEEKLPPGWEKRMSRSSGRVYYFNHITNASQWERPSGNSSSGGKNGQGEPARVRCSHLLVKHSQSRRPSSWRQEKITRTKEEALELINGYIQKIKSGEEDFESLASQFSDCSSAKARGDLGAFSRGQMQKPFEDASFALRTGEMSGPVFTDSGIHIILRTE
phosphoglycerate mutase (Leishmania major), sequence (Q4Q090 1-553): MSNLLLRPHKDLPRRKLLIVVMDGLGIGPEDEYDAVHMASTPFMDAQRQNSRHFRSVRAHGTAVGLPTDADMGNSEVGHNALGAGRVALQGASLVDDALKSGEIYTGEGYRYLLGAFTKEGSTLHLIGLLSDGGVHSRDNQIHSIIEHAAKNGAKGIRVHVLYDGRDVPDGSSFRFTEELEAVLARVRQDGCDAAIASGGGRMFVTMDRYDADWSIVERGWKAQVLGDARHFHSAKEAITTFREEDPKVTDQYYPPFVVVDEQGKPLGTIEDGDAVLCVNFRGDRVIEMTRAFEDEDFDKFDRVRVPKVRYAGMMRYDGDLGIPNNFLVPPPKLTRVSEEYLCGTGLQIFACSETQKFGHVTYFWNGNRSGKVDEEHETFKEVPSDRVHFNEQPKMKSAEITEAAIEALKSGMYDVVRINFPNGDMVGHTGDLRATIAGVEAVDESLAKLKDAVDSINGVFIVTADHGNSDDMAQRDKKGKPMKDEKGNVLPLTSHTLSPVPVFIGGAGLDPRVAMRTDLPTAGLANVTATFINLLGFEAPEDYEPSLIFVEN
D(1A) dopamine receptor (Homo sapiens), sequence (P21728 whole entry, looked up, the tested form may be a part): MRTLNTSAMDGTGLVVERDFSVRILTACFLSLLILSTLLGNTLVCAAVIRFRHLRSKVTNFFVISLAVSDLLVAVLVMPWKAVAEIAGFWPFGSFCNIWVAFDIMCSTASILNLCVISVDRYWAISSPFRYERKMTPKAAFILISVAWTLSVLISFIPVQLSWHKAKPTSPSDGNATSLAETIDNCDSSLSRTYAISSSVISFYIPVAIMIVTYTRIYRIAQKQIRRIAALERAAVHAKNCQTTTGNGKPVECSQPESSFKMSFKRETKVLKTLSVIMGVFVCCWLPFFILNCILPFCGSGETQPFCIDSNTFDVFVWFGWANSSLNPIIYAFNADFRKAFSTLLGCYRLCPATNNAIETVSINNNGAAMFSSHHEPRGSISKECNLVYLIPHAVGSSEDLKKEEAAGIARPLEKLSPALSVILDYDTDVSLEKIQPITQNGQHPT
Thyrotropin receptor (Homo sapiens), sequence (P16473 whole entry, looked up): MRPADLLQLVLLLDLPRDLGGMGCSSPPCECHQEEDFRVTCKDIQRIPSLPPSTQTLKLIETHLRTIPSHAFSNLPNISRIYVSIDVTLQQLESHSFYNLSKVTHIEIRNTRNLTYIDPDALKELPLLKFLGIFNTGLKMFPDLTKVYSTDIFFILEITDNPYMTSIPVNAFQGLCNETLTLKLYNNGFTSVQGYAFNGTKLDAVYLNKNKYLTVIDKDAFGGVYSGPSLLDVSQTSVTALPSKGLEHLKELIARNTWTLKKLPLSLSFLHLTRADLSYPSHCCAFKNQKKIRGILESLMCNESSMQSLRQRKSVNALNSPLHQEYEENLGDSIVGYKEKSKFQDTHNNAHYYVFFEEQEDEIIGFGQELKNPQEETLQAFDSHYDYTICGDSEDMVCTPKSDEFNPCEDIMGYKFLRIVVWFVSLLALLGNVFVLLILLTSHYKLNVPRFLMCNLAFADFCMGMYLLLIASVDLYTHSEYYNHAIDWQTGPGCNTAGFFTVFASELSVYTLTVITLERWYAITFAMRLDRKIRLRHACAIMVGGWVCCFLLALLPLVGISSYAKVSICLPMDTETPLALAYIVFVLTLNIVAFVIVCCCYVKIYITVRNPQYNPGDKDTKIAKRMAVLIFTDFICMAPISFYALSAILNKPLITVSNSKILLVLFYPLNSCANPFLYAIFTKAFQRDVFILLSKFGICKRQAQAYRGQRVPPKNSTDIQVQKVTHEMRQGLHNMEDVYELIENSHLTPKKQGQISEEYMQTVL
Galactokinase (Homo sapiens), sequence (P51570 whole entry, looked up): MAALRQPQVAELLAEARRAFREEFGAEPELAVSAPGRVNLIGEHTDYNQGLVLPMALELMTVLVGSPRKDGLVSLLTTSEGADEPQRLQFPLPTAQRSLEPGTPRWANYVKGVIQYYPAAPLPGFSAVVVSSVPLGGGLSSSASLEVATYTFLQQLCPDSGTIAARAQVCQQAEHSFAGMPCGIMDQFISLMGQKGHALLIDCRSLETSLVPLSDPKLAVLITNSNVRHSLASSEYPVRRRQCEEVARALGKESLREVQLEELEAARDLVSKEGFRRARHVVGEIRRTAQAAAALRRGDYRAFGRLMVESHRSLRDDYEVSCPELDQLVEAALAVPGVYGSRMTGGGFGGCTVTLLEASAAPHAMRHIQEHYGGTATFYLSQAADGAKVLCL
Ubiquitin carboxyl-terminal hydrolase 1 (Homo sapiens), sequence (O94782 whole entry, looked up): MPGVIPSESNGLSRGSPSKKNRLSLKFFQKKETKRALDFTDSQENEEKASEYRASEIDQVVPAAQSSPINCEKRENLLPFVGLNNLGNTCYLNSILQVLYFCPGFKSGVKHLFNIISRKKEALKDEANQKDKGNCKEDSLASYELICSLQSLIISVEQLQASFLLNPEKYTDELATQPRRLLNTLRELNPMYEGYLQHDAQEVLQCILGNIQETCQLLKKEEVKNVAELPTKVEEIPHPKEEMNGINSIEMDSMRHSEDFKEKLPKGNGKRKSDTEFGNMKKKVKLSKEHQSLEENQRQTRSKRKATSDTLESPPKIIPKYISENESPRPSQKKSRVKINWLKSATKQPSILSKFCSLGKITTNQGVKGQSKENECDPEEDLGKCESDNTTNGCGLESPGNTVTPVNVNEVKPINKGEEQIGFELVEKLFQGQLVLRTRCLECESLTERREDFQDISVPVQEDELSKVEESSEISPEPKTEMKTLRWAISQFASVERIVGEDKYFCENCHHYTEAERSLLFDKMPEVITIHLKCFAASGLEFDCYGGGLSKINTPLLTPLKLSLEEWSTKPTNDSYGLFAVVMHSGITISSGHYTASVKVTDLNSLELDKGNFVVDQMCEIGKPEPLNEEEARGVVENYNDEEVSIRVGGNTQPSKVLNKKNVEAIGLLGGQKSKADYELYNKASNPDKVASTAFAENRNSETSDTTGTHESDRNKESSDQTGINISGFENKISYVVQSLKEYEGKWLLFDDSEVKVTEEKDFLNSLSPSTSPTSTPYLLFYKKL

For `O=Nc1c(-c2c(O)[nH]c3cc(Br)ccc23)[nH]c2ccccc12`, the outcome in experiment [1], in experiment [2], in experiment [6], in experiment [7] and in experiment [9] was inactive. For the same compound, the Potency result in [3], in experiment [8], in experiment [11] and in [12] was “inactive” throughout. The Potency in experiment [4] is 0.92 µM (active); in experiment [10] it was 21.3 µM (active). In addition, in experiment [5], the activation was -8.62% (inactive).

As to `COc1ccc2cc([C@H](C)C(=O)O)ccc2c1`, the outcome in experiment [1], in [2], in experiment [14], in experiment [6], in experiment [7] and in experiment [9] was inactive. In addition, the outcome in experiment [17] was inactive. In addition, the Potency entry in [3], in experiment [13], in experiment [4], in experiment [15], in experiment [8] and in [16] was “inactive” each time. The Potency result in experiment [10] and in experiment [12] was “inactive” throughout. The viability change in experiment [15] is -8.13%.

In the case of `C[C@H](Cc1ccc(O)c(O)c1)[C@@H](C)Cc1ccc(O)c(O)c1`, the outcome in experiment [1], in experiment [2], in [6] and in experiment [7] was inactive. The Potency entry in experiment [13], in experiment [4], in experiment [8], in experiment [16] and in experiment [10] was “inactive” each time. Also, the Potency in [12] was 22.4 µM (active).

For `COc1cc2nc(N3CCN(C(=O)C4CCCO4)CC3)nc(N)c2cc1OC` (stereo not given), the result in experiment [1], in experiment [14], in experiment [6], in [7], in experiment [9] and in [17] was inactive. In addition, the Potency result in experiment [3], in experiment [4], in experiment [15], in [8], in experiment [16] and in experiment [10] was “inactive” throughout. Further, the Potency entry in [11] and in experiment [12] was “inactive” in each case. The activation in experiment [5] is 0.562% (inactive). Besides, the viability change in experiment [15] was -1.63%.

As to `CC1(C)C(=O)N(CCN2CCC(C(=O)c3ccc(F)cc3)CC2)c2ccccc21`, the outcome in [1], in experiment [2], in experiment [6], in experiment [7] and in [9] was inactive. Also, the Potency entry in experiment [3], in [4], in experiment [8], in experiment [16] and in [10] was “inactive” each time. The Potency in [13] was 4.47 µM (active). In [5], the activation is 3.12% (inactive).

As for `O=C1c2ccccc2-c2n[nH]c3cccc1c23`, the result in [1], in [2], in experiment [18], in [14], in experiment [7] and in experiment [19] was inactive. Besides, the Potency result in experiment [3], in [13], in experiment [4], in experiment [8], in [16] and in [11] was “inactive” each time. The Potency entry in [12] is “inactive”. Besides, in experiment [5], the activation is 0.75% (inactive). Further, the Potency in [10] was 21.3 µM (active).

As for `Cc1cccc(C#Cc2ccccc2)n1`, the outcome in experiment [1], in [2], in experiment [6], in [7], in [9] and in experiment [17] was inactive. Besides, in [19], the outcome was inactive. Further, the Potency entry in experiment [3], in experiment [13], in experiment [15], in experiment [8], in experiment [11] and in experiment [12] was “inactive” in each case. In addition, in [4], the Potency is 8.2 µM (active). In addition, the activation in experiment [5] was -5.31% (inactive). Also, in [15], the viability change is 2%.

In the case of `COc1ccccc1N1CCN(CCN(C(=O)C2CCCCC2)c2ccccn2)CC1`, the outcome in experiment [1], in experiment [2], in experiment [14], in experiment [6], in experiment [7] and in experiment [9] was inactive. Moreover, the compound was classed as inactive in experiment [17]. In addition, the Potency result in experiment [3], in [13], in experiment [4], in [8], in [16] and in [10] was “inactive” each time. The Potency entry in experiment [11] and in experiment [12] was “inactive” in each case. In experiment [5], the activation was -4.06% (inactive).

On to `Cc1c(OCC(F)(F)F)ccnc1CS(=O)c1nc2ccccc2[nH]1` (stereo not given), for which the result in [1], in experiment [2], in experiment [18], in experiment [6], in experiment [7] and in experiment [9] was inactive. In addition, the compound was called inactive in experiment [17]. Moreover, the Potency entry in [3], in experiment [13], in experiment [4], in [8], in [16] and in [10] was “inactive” throughout. Besides, the Potency result in experiment [11] was “inactive”. The activation in experiment [5] was 4.38% (inactive).

Turning to `NC(=NCc1ccccc1)NC(=O)c1nc(Cl)c(N)nc1N`, the outcome in experiment [1], in experiment [2], in experiment [14], in [6], in experiment [7] and in experiment [9] was inactive. For the same compound, the Potency entry in experiment [3], in experiment [4], in experiment [15], in experiment [8], in experiment [16] and in experiment [10] was “inactive” each time. Besides, the Potency entry in experiment [11] and in experiment [12] was “inactive” in each case. For the same compound, the Potency in [13] is 5.01 µM (active). Moreover, the activation in experiment [5] is 0.438% (inactive). For the same compound, the viability change in experiment [15] amounted to 2.7%.
